Hits are enriched below; roughly 1.8% of the tested compounds scored in any of these assays.
KDM4E inh = qHTS Assay for Inhibitors of Human Jumonji Domain Containing 2E (JMJD2E). Lysine-specific demethylase 4E (Homo sapiens), B2RXH2. JMJD2E catalytic domain, FDH-coupled NADH fluorescence (FDH is formaldehyde dehydrogenase). Potency, µM (top dose mostly 57.1 µM), for inactives: at the top dose activity change, negative = inhibition, most hits filed as inhibitors. actives 1.6% (n = 230,000); active means well fitted inhibition curve with a large enough effect, not every such curve was filed as active; inconclusive means small, poorly fitted or top-dose-only effect, or another doubt; inactive means no such curve, though single readings can be large or run the other way;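 further: 0% = wells with enzyme and -100% = buffer wells without enzyme; nearly all actives have a fitted effect of over 50% in size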
Target sequence (B2RXH2 1-337 limits assumed): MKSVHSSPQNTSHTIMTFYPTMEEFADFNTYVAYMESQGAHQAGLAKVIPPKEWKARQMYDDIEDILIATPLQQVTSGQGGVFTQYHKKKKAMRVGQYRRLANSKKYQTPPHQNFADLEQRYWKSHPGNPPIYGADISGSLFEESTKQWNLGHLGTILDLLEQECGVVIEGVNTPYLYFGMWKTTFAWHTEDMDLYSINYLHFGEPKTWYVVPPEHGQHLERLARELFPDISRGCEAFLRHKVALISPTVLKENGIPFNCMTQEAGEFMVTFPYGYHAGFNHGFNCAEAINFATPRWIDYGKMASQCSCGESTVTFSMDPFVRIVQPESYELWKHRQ
L3MBTL1 block = qHTS Assay for the Inhibitors of L3MBTL1; Lethal(3)malignant brain tumor-like protein 1 (Homo sapiens), Q9Y468; AlphaScreen L3MBTL1–H3K9me1 peptide binding; Potency, µM (series often up to 57.1 µM), without a hit: at the top dose activity, negative = inhibition, most hits filed as inhibitors; actives 0.66% (n = 230,000); further: on the % scale 0 is the no-effect control and ±100 the full control effect; nearly all actives have a fitted effect of over 60% in size
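Displacement of a biotinylated histone H3(1-15) peptide monomethylated at Lys9 (75 nM) from L3MBTL1 (50 nM) was measured by AlphaScreen after a 30 min room-temperature compound incubation; cefsulodin titration served as intraplate control.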
HttQ103 aggreg = qHTS Multiplex Assay to Identify Dual Action Probes in a Cell Model of Huntington: Aggregate Formation (GFP); PC12 HttQ103-GFP aggregates, Acumen cytometry, 40 h; Potency, µM (titrated, usually from 46.1 µM), without a hit: at the highest dose activity change, negative = inhibition, most hits filed as inhibitors; actives 1.1% (n = 220,000); further: on the % scale 0 is the no-effect control and ±100 the full control effect; nearly all actives have a fitted effect of over 60% in size
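Aggregates are detected as GFP objects 1–25 µm with signal 6 STDEV over background in lysates of induced PC12 cells. These carry Huntingtin exon 1 with 103 glutamines fused to GFP under an ecdysone promoter; compounds titrated.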
HTT ATP protect = qHTS Multiplex Assay to Identify Dual Action Probes in a Cell Model of Huntington: Cytoprotection (ATP); Potency, µM (doses to about 56.4 µM), without a hit: cytoprotection (ATP increase), hits mostly activators; actives 0.14% (n = 230,000); AID 1471, 2008; PC12 HTT-Q103 induced, cytoprotection, ATP luminescence, 40 h; further: % of control where 0% means no effect; nearly all actives have a fitted effect of over 45% in size
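Quantitative HTS on tebufenozide-induced (100 nM) PC12 cells expressing HTTQ103 exon 1–GFP; compounds tested as a concentration series; survival measured via cellular ATP.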
* = called active by the depositor; [ ] = dose if it differs, or a comment. Unless noted, the call rests on the fitted dose curve; in most records, active means well fitted curve in the direction sought with a large enough effect; inconclusive means small, poorly fitted or top-dose-only effect, or another doubt; inactive means no such curve, though single readings can be large; an effect the other way counts as inactive or inconclusive. Potency means the concentration at half of the fitted maximal effect.

Screening CC(=C/C=C/C(C)=C/C=C/C=C(C)/C=C/C=C(C)/C=C/C(=O)O)/C=C/C(=O)O returned HTT ATP protect -6%.
C=CCN1CCc2c(cc(O)c(O)c2Cl)C(c2cccc(C)c2)C1 (stereo not drawn) was read as KDM4E inh 14µM* and HTT ATP protect -37%.
O=C(O)[C@@H]1Cc2c([nH]c3ccccc23)[C@@H](CCCCO)N1 was read as HTT ATP protect 4%[10 µM].
`c1ccc(-c2nc3nonc3nc2-c2ccccc2)cc1` gave KDM4E inh 3%, L3MBTL1 block inconclusive, HttQ103 aggreg 3.2µM* and HTT ATP protect -140%.
For O=c1c(-c2ccc(F)cc2)nc2cnc(N3CCNCC3)nc2n1C1CC1 the results were HTT ATP protect -25%.
For CN1CCN([C@@H]2Cc3ccccc3Sc3ccc(Cl)cc32)CC1 the results were HTT ATP protect 7%[1.9 µM].
`CCOc1ccc(C(C)NC(=S)NC2CCCCC2)cc1OCC` (stereo not drawn) gave KDM4E inh 1%, HttQ103 aggreg inconclusive and HTT ATP protect -7%.
COC(=O)N1C(C2CC2)=Cc2ccccc2C1CC(C)=O (stereo not drawn) was read as KDM4E inh 0% and HTT ATP protect inconclusive.
CC(C)CN1CCc2nc(-c3ccccc3)c3c(c2CC1)COC(C)C3 (stereo not drawn) was read as HTT ATP protect 1%[10 µM].
For N#CC1=C(N)SC(N)=C(C#N)C1c1ccc(C(F)(F)F)cc1 the results were KDM4E inh 13µM*, L3MBTL1 block 0%, HttQ103 aggreg -1% and HTT ATP protect 11%[10 µM].
c1ccc(-c2csc3nnc(SCc4ccc5c(c4)OCO5)n23)cc1 was read as KDM4E inh -19%, L3MBTL1 block 12%, HttQ103 aggreg 10µM* and HTT ATP protect -2%[10 µM].
For CCS(=O)(=O)c1nnnn1-c1ccccc1S(C)(=O)=O the results were KDM4E inh 10%, L3MBTL1 block 0% and HTT ATP protect 13µM*.
Screening CCCCC/C=C\C[C@@H]1O[C@H]1C(O)/C=C\C/C=C\CCCC(=O)O (stereo partly drawn) returned KDM4E inh 2% and HTT ATP protect -6%.
Screening O=C(Nn1c(-c2ccc(Br)cc2)nc2ccccc2c1=O)c1ccncc1 returned KDM4E inh 3%, HttQ103 aggreg 5% and HTT ATP protect -49%.
CCOC(=O)NC(NC(=S)Nc1ccc(OCC)cc1)C(Cl)(Cl)Cl (stereo not drawn) was read as KDM4E inh 2%, L3MBTL1 block 8% and HttQ103 aggreg 13%.
For COCCNC(=S)N/N=C/c1ccccc1C(=O)O the results were KDM4E inh 1%, HttQ103 aggreg 0%[1.84 µM] and HTT ATP protect -27%.
CCCn1nc([N+](=O)[O-])c(C(C#N)c2nc3ccccc3s2)c(Cl)c1=O (stereo not drawn) was read as KDM4E inh -8% and HTT ATP protect 13µM*.
CC(=O)OCC1OC(c2ccc(C(C)=O)cc2)C=CC1OC(C)=O (stereo not drawn) was read as HTT ATP protect 2%[10 µM].
Cc1cc(N)ccc1S(C)(=O)=O was read as KDM4E inh 0%, L3MBTL1 block 4.5µM*, HttQ103 aggreg -11% and HTT ATP protect -8%[10 µM].
Screening O=c1c(O[C@@H]2O[C@H](CO)[C@@H](O)[C@H](O)[C@H]2O)c(-c2ccc(O)c(O)c2)oc2cc(O)cc(O)c12 returned KDM4E inh 13µM*.
COc1ccc(Oc2ncc3nc(-c4ccc(F)cc4)c(=O)n(Cc4cccs4)c3n2)cc1 was read as HTT ATP protect 14%.
CCC(CO)Nc1ncc([N+](=O)[O-])cc1C#N (stereo not drawn) was read as KDM4E inh 0%, L3MBTL1 block 5%, HttQ103 aggreg -1% and HTT ATP protect -47%[10 µM].
Screening C[C@H](Cc1ccc(O)c(O)c1)[C@@H](C)Cc1ccc(O)c(O)c1 returned KDM4E inh 14µM* and HTT ATP protect 23%.
O=C1CC(c2ccco2)CC(O)=C1C=NCC1CCNCC1 (stereo not drawn) was read as KDM4E inh 10µM*, L3MBTL1 block 2%, HttQ103 aggreg 4% and HTT ATP protect -24%.
COc1cccc(/C=N/NC(=O)NC2CCCCC2)c1O was read as KDM4E inh 22µM*, L3MBTL1 block 2%, HttQ103 aggreg 16%[9.22 µM] and HTT ATP protect -14%[10 µM].
For CC1(C)CC=C(O[Si](C)(c2ccccc2)c2ccccc2)CC1 the results were KDM4E inh -7% and HTT ATP protect inconclusive.
O=c1[nH]n2c(=O)c3c([nH]c2c1N=Nc1cccc(Cl)c1)CCC3 was read as KDM4E inh -4%, L3MBTL1 block 3.5µM* and HttQ103 aggreg 13%.
Screening O=C(NC(=S)NNC(=O)c1cc2ccccc2cc1O)c1ccco1 returned KDM4E inh 18µM*, L3MBTL1 block inconclusive, HttQ103 aggreg inconclusive and HTT ATP protect -107%.
`Cc1nc(Nc2ccccc2)c2nc(-c3ccccc3)n(CCN3CCOCC3)c2n1` gave KDM4E inh inconclusive and HTT ATP protect -64%.
COc1ccc(C(O)C(CN2CCOCC2)c2ccccc2)cc1F (stereo not drawn) was read as KDM4E inh 0%, L3MBTL1 block -1%, HttQ103 aggreg 8% and HTT ATP protect 14%[1.9 µM].
O=C(CSc1ccsc1[N+](=O)[O-])Nc1cc(F)ccc1F was read as KDM4E inh 7%, L3MBTL1 block 40µM*, HttQ103 aggreg 30% and HTT ATP protect 0%[10 µM].
Screening Cn1c(/C=C/c2ccc([N+](=O)[O-])o2)nc2ccccc2c1=O returned KDM4E inh -11%, L3MBTL1 block -10%, HttQ103 aggreg 10µM* and HTT ATP protect -110%.
Screening Cc1[nH]nc2c1/C(=N/O)CC(c1ccccc1)C2 (stereo not drawn) returned KDM4E inh 10%, L3MBTL1 block 30%, HttQ103 aggreg 13µM* and HTT ATP protect -32%.
Screening O=P1(O)Oc2c(-c3ccccc3)cc3ccccc3c2-c2c(c(-c3ccccc3)cc3ccccc23)O1 returned KDM4E inh inconclusive and HTT ATP protect 31%.
`COc1ccccc1OS(=O)(=O)c1ccc(NC(C)=O)cc1` gave KDM4E inh 5%, L3MBTL1 block 5%, HttQ103 aggreg inconclusive and HTT ATP protect -27%.
`CCSc1nc2c(c(=O)n1Cc1ccccc1)SC(C)C2` (stereo not drawn) gave KDM4E inh 2%, L3MBTL1 block -11%[11.4 µM], HttQ103 aggreg 28µM* and HTT ATP protect 5%.

High-throughput results as filed in PubChem.
